# Source: PubChem BioAssay AID652054 (National Center for Advancing Translational Sciences (NCATS), 2013)
# In all, about 360,000 compounds went through this assay and about 9,100 (2.5%) were called active. Another 4% or so got no clear call; they are omitted. The full list was thinned out, with actives kept by preference. A number with no mark means an inactive call. Cut-off read from the data, not from the text of the source: active = max response below about -50%; inconclusive = no clear call, values can overlap the other calls; inactive = above that.
# Molecular target: D(3) dopamine receptor (Homo sapiens) (UniProt P35462)
# Sequence (P35462 whole entry, looked up): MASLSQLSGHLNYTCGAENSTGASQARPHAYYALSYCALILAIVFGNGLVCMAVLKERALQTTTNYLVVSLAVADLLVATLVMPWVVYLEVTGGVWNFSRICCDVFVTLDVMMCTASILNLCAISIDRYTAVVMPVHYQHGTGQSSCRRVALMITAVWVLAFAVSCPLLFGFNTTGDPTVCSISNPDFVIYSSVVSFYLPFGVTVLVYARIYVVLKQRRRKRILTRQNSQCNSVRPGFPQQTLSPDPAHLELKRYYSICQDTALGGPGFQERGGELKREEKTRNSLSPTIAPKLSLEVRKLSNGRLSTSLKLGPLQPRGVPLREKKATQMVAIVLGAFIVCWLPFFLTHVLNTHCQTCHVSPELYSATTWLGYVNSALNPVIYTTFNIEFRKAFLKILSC
# Test: qHTS of D3 Dopamine Receptor Antagonist: qHTS
# Details: D3R cells, DiscoveRx beta-arrestin luminescence, antagonist mode; hits give low values
# Text: D3 DARs represent a very important target for the treatment of several neuropsychiatric disorders. Indeed, one of the most promising therapeutic applications for the D3 DAR is in the area of addiction and related disorders. […] These findings have been observed with a number of addictive substances including cocaine, amphetamine, nicotine, and alcohol. […] Antagonism of the D3 DAR may also be therapeutic in the treatment of schizophrenia or psychosis. […] Since the D3 DAR is expressed in areas of the CNS associated with the control of mood and emotion, it has been hypothesized that selective antagonism of the D3 DAR may be effective in treating psychosis without inducing the motor side effects typically seen with D2 DAR antagonists.
# This part of the project aims to discover novel antagonist.
# NIH Chemical Genomics Center [NCGC]
# NIH Molecular Libraries Probe Centers Network [MLPCN]
# Assay Submitter (PI): David Sibley, NINDS
# Freshly passaged cells are plated in 1536 well white, solid bottom plates at a density of 1500 cells/well in 3microl of complete media. After an overnight incubation at 37 degrees C in 5% CO2, cells are loaded with 23nl of test compound from the compound library (as well as dopamine controls) using a 1536 pintool and incubated at 37 degrees C for 90 minutes. Two microliters of DiscoveRx reagent is then added to all cells, and they are incubated for an additional 30 - 60 minutes at room temperature. Following incubation, luminescence is measured on a ViewLux CCD-based luminometer reader using a 20 sec exposure time.
# % is set by controls: 0 for no effect and ±100 for the full control effect.
row,SMILES,"max response, negative = inhibition"
1,O=C(NCCCN1CCN(c2ccccc2F)CC1)C1CCC(=O)N1C1CCCCC1 (centres undefined),-78% (active)
2,O=C(Nc1ccc(CSc2ccccc2)cc1)c1ccc(CN2CCOCC2)cc1,2.28%
3,COc1ccc(OC)c(C(O)c2ncc(-c3cccc(C(F)(F)F)c3)[nH]2)c1 (centres undefined),-26%
4,Cc1ccc(C(=O)OCC(=O)NC2CCCCCCC2)cc1C,5.37%
5,COc1ccc(C(C(=O)NCc2ccccc2)n2c(=O)c(-c3ccccc3)nc3ccccc32)cc1 (centres undefined),-3.74%
6,CCc1ccc([C@@H]2CC(=O)[C@@H]3CN(S(=O)(=O)c4ccc(C)cc4)[C@H](c4ccc(Cl)cc4)C[C@@H]3N2S(=O)(=O)c2ccc(C)cc2)cc1,0%
7,Cc1ccc(Sc2ccc(NC(=O)c3ccc(F)cc3)cc2C#N)cc1,0%
8,CC(=O)Nc1cccc(NC(=O)c2ccc3c(c2)CCN3S(C)(=O)=O)c1,-9.74%
9,O=C(c1cc2ccccc2o1)N1CCN(S(=O)(=O)c2ccc(Cl)s2)CC1,-0.155%
10,CC1(Oc2cccc(F)c2)CCN(Cc2ccccc2OC(F)F)C1 (centres undefined),-21.8%
11,COc1ccc([C@H]2CC(=O)C=C(c3ccc(CO)cc3)C2)cc1,3.98%
12,CCC1Nc2ncnc(N3CCN(c4ccccc4)CC3)c2N(Cc2ccc(Cl)cc2)C1=O (centres undefined),-73.8% (active)
13,Cc1ccc(-c2cnc(C(O)c3cccc(C)c3C)[nH]2)cc1 (centres undefined),-20.7%
14,O=C(CNC(=O)N1CC(=O)Nc2ccccc21)Nc1ccc(Br)cc1F,0%
15,Cc1ccc(CN2CCN(/N=C/c3cccnc3)CC2)c(C)c1,-15%
16,COC(=O)C[C@@H]1C=C[C@@H](NC(=O)c2cccnc2)[C@@H](CO)O1,-2.19%
17,O=C(NCCN1CCOCC1)c1ccc2c(c1)N(Cc1cccc(Cl)c1)C(=O)c1ccccc1S2(=O)=O,-29.4%
18,COC(=O)C[C@H]1C[C@@H]2c3cc(N(C)C)ccc3O[C@@H]2[C@H](CO)O1,17%
19,O=C(Nc1ccc(F)c([N+](=O)[O-])c1)C1CC(=O)N(Cc2ccccc2)C1 (centres undefined),16.3%
20,CN1OC[C@@H]2CN(C(=O)c3cccnc3)[C@H](c3ccc(N4CCCCC4)cc3)C[C@@H]21,33.1%
21,COC(=O)c1[nH]c2ccccc2c1NC(=O)CN1CCCc2ccccc21,9.03%
22,CCc1nc2ccc(C(=O)N(C)Cc3ccco3)cn2c1N(C)C(=O)Cc1ccccc1,3.24%

row,SMILES,"max response, negative = inhibition"
1,C[C@H](CO)N1C[C@H](C)[C@H](CN(C)C(=O)c2ccncc2)OCc2ccccc2-c2c(n(C)c3ccccc23)C1=O,-9.27%
2,Cc1cccc(NC(=S)NCCN(C2CCCCC2)C2CCCC2)c1,-65.7% (active)
3,COC(=O)c1ccc2nc(C3CCCCC3)c(Cc3cccc(F)c3)n2c1,10.5%
4,O=C(O)c1ccc([N+](=O)[O-])cc1Sc1ccsc1,-56.7% (active)
5,COc1ccc(C(=O)OCC(=O)NCC2CCCCC2)cc1S(=O)(=O)N1CCCc2ccccc21,8.09%
6,CCn1c(=O)cc(OCC(=O)NCCCN2CCN(c3cccc(Cl)c3)CC2)c2ccccc21,-69.4% (active)
7,O=C(CCCNS(=O)(=O)c1cccc2nsnc12)NCCN1CCN(c2ccccc2F)CC1,-84.7% (active)
8,CCOC(=O)c1cnc(-n2nc(C)cc2C)nc1NNc1cc(C)nc(-c2ccccc2)n1,-53.4% (active)
9,O=C(NCc1cccs1)c1ccc(Br)o1,11.4%
10,CCc1nc2c(OCC(=O)C(C)(C)C)cccn2c1N(C)C(=O)c1ccccc1F,-24.2%
11,O=C(NCCS(=O)(=O)N1CCN(c2ccccc2)CC1)c1cc(=O)c2ccccc2o1,9.87%
12,Cc1cccc(NC(=O)COc2ccc(Br)cc2C)n1,2.17%
13,CCNC(=S)NNC(=O)C1CCN(Cc2ccccc2)CC1,-27.2%
14,OC(c1cc(Cl)cc(Cl)c1)c1ncc(-c2ccccc2C(F)(F)F)[nH]1 (centres undefined),2.77%
15,CC(=O)Nc1cncc(-c2ccccc2CO)n1,10.6%
16,C=C1C(=O)OC2C1CCC(C)=CCCC1(C)OC21 (centres undefined),-90% (active)
17,CCc1nc2ccc(C(=O)N3CCC(O)(Cc4ccccc4)CC3)cn2c1N(C)C(=O)Cc1ccccc1,-22.4%
18,Cc1ccc(NC(=O)CCN2CCc3ccccc3C2)cc1,-94.8% (active)
19,Cc1ccnc(SC2CC(=O)N(c3ccccc3)C2=O)n1 (centres undefined),-15.3%
20,OC(c1ccc(Cl)cc1)c1ncc(-c2ccc(Cl)cc2)[nH]1 (centres undefined),21.5%
21,Cc1ccc(C(=O)N2CCN(S(=O)(=O)N3CCOCC3)CC2)cc1,-16.1%
22,O=C(NC(=O)N1CCOCC1)c1ccccc1,160%
